Reference: PubChem BioAssay (Tox21)
Inconclusive results are not listed. Where a call stands in place of a potency, no number is given. Activity calls are given as the source filed them. Calls follow the shape of the dose curve; as a rule, active = well fitted curve in the direction sought with a large enough effect in the repeat runs; inconclusive = weak or mixed curves; inactive = no such curve, though single readings can be large; an effect the other way counts as inactive or inconclusive.

How the values were obtained:
[1] = Human pregnane X receptor (PXR) small molecule agonists, qHTS cell viability counter screen (AID 1346977); also: nearly all actives have a fitted effect of over 50% in size; also: potency is read from the fitted curve at half-maximal effect
Summary of the method: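 PXR-Luc HepG2 cells in medium with 5% charcoal-stripped FBS were pre-incubated 5hr, then exposed to compounds for 24hr at 37C. Viability was read in the same wells by CellTiter-Fluor fluorescence, reagent added after 23hr with a 1hr incubation.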

[2] = Caspase-3/7 induction in HepG2 cells by small molecules, qHTS assay (AID 1346978); also: nearly all actives have a fitted effect of over 15% in size; also: potency is read from the fitted curve at half-maximal effect
Summary of the method: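 Wild-type HepG2 cells (2,000/well) were settled 5 h at 37 C, 5% CO2, then exposed to compounds in DMSO for 17 h. Caspase-3/7 activity was read by luminescence 30 min after adding Caspase-Glo 3/7 reagent at room temperature.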

[3] = Caspase-3/7 induction in CHO-K1 cells by small molecules, qHTS cell viability counter screen (AID 1346979); also: nearly all actives have a fitted effect of over 35% in size; also: potency is read from the fitted curve at half-maximal effect
Summary of the method: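 Wild-type CHO-K1 cells were seeded at 1,500 per well, rested 5hr at 37 C, then exposed to compounds in DMSO. After 16hr, CellTiter-Fluor reagent was added and fluorescence read 1hr later as the viability measure.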

[4] = Caspase-3/7 induction in CHO-K1 cells by small molecules, qHTS assay (AID 1346980); also: nearly all actives have a fitted effect of over 15% in size; also: potency is read from the fitted curve at half-maximal effect
Summary of the method: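 Wild-type cells were seeded at 1,500 per well and settled 5 hr at 37 C, 5% CO2, then exposed to DMSO-dissolved compounds for 17 hr. Caspase-Glo 3/7 reagent was added, and luminescence was read after 30min at room temperature.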

[5] = Caspase-3/7 induction in HepG2 cells by small molecules, qHTS cell viability counter screen (AID 1346981); also: nearly all actives have a fitted effect of over 30% in size; also: potency is read from the fitted curve at half-maximal effect
Summary of the method: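 Viability determined by CellTiter-Fluor fluorescence in HepG2 wells also used for the luminescent Caspase-Glo 3/7 read. Compounds were present for 16 hr at 37 C, 5% CO2 before reagent addition.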

[6] = biological target: Nuclear receptor subfamily 1 group I member 2 (Homo sapiens) (UniProt O75469); assay: Human pregnane X receptor (PXR) small molecule agonists, qHTS assay (AID 1346982); also: nearly all actives have a fitted effect of over 35% in size; also: potency is read from the fitted curve at half-maximal effect
Chain of Nuclear receptor subfamily 1 group I member 2 (Homo sapiens) (O75469 whole entry, looked up): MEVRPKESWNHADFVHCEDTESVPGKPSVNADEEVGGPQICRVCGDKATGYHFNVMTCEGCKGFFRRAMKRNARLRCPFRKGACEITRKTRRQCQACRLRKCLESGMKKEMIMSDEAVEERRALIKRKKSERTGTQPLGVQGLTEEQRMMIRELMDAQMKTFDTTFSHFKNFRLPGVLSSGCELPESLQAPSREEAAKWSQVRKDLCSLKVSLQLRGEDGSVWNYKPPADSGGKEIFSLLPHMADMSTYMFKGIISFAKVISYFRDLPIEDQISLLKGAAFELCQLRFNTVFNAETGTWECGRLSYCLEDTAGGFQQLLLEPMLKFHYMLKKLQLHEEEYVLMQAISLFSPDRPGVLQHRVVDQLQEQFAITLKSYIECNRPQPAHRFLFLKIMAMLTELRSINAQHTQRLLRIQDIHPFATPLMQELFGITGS
Summary of the method: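 Compound-induced hPXR transactivation of a CYP3A4 luciferase reporter was scored in HepG2 PXR-Luc cells over 24 hr at 37 C, 5% CO2, by luminescence.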

[7] = biological target: Cytochrome P450 2D6 (Homo sapiens) (UniProt P10635); assay: Cytochrome P450 Family 2 Subfamily D Member 6 (CYP2D6) small molecule antagonists: luciferase reporter qHTS assay (AID 1671196); also: nearly all actives have a fitted effect of over 50% in size; also: potency is read from the fitted curve at half-maximal effect
Chain of Cytochrome P450 2D6 (Homo sapiens) (P10635 whole entry, looked up): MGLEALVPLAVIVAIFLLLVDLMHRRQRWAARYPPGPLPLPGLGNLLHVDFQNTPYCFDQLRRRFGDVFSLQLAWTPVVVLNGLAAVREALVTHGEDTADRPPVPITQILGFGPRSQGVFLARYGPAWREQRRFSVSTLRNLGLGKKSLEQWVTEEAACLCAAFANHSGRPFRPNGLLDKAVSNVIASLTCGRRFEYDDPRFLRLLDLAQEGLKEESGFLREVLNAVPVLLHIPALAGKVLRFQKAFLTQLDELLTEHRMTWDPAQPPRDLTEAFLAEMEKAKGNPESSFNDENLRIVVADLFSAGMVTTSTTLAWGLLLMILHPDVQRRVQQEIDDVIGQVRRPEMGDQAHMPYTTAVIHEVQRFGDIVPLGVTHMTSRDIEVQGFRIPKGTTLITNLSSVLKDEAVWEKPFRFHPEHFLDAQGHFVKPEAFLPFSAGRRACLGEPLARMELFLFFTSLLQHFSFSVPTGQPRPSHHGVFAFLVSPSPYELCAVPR
Summary of the method: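 Each well received CYP2D6 with its proluciferin substrate and chemical, sat 10 min, then got NADPH regeneration solution for 1 h at room temperature. Luminescence in RLU served as the activity measure.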

[8] = biological target: Nuclear receptor subfamily 1 group I member 2 (Homo sapiens) (UniProt O75469); assay: CYP3A4 induction through human pregnane X receptor (PXR) by small molecules, qHTS assay (AID 1346984); also: nearly all actives have a fitted effect of over 40% in size
Summary of the method: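 Readings come from a luciferase reporter: DPX-2 cells, which are HepG2 cotransfected with PXR and a CYP3A4-promoter construct, were exposed to test compounds for 24 h at 37C before One-Glo detection.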

[9] = biological target: Nuclear receptor subfamily 1 group I member 2 (Homo sapiens) (UniProt O75469); assay: Human pregnane X receptor (PXR) activation by small molecules, qHTS assay (AID 1346985); also: nearly all actives have a fitted effect of over 40% in size
Summary of the method: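 DPX-2 cells (HepG2 co-transfected with a PXR response element and a CYP3A4-promoter luciferase construct) were seeded at 2,000 per well, rested 5 hr at 37C, then exposed to DMSO-dissolved compounds for 24 hr. Activation was read as luciferase luminescence.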

Compound	Potency [1]	Potency [2]	Potency [3]	Potency [4]	Potency [5]	Potency [6]	Potency [7]	Potency [8]	Potency [9]
CC(=O)Oc1cc2c(s1)CCN(C(C(=O)C1CC1)c1ccccc1F)C2 (centres undefined)	inactive	inactive	inactive	inactive	inactive	26.6 µM (active)	8.71 µM (active)	–	–
c1ccsc1	inactive	inactive	inactive	inactive	inactive	inactive	inactive	–	–
Cc1c(C)c2c(c(C)c1O)CC[C@@](C)(CCC[C@H](C)CCC[C@H](C)CCCC(C)C)O2	inactive	inactive	inactive	inactive	inactive	inactive	inactive	–	–
CCN(CC)C(=O)c1cc(S(=O)(=O)Cc2ccccc2)c(N2CCC(c3ccccc3)CC2)cc1N(CC)CCN(C)C	13.5 µM (active)	19.1 µM (active)	21.4 µM (active)	24.1 µM (active)	17 µM (active)	3.4 µM (active)	8.84 µM (active)	–	–
COCCOc1cc2cc(C(=O)NC3CCN(C(C)C)CC3)n(CC(=O)Nc3ccc(Cl)cn3)c2cn1	53.9 µM (active)	inactive	inactive	inactive	inactive	inactive	inactive	–	–
COC(=O)c1ccccc1C	inactive	inactive	inactive	inactive	inactive	inactive	inactive	–	–
CC1(C)CC(O)CC(C)(C)N1	inactive	inactive	inactive	inactive	inactive	55.5 µM (active)	inactive	–	–
Cc1c(C)c2c(c(C)c1OC(=O)c1cccnc1)CC[C@@](C)(CCC[C@H](C)CCC[C@H](C)CCCC(C)C)O2	inactive	inactive	inactive	inactive	inactive	inactive	inactive	inactive	inactive
CC[C@H](C)COC(=O)/C=C/c1ccc(N=Cc2ccc(OC)cc2)cc1	inactive	inactive	61 µM (active)	inactive	inactive	30.6 µM (active)	70.9 µM (active)	–	–
O=[N+]([O-])c1ccc(F)c(Cl)c1	inactive	inactive	inactive	inactive	inactive	inactive	inactive	–	–
Clc1ccnc(Cl)n1	inactive	inactive	inactive	inactive	inactive	inactive	inactive	–	–
OCC(F)(F)F	inactive	inactive	inactive	inactive	inactive	inactive	inactive	–	–
CCCCCCCCCCC[C@@H](C[C@@H]1OC(=O)[C@H]1CCCCCC)OC(=O)[C@H](CC(C)C)NC=O	inactive	inactive	16.8 µM (active)	inactive	inactive	inactive	inactive	inactive	inactive
CN(C)Cc1ccccc1O	inactive	inactive	inactive	inactive	inactive	inactive	inactive	–	–
O=C(O)c1cc(-c2ccc(F)cc2F)ccc1O	inactive	inactive	inactive	inactive	inactive	inactive	inactive	inactive	inactive
C=CCCC(=O)/C=C/C1C(C)=CCCC1(C)C (centres undefined)	inactive	inactive	inactive	inactive	inactive	27.3 µM (active)	inactive	–	–
O=C(O)CCN(C1(C(=O)NO)CCCC1)S(=O)(=O)c1ccc(Oc2ccc(F)cc2)cc1	inactive	inactive	inactive	inactive	inactive	inactive	inactive	–	–
CC(C)(C)c1csc(-c2cc3cc(OCc4ccccc4CC(=O)O)ccc3o2)n1	61.1 µM (active)	inactive	61.1 µM (active)	inactive	68.6 µM (active)	61.1 µM (active)	inactive	–	–
CC(C)CCCCCOC(=O)CCS	inactive	inactive	inactive	inactive	inactive	inactive	inactive	–	–
COc1ccc(NC(=O)CC(C)=O)cc1	inactive	inactive	inactive	inactive	inactive	inactive	inactive	–	–
CC(C)(C)C1CCC(=O)CC1	inactive	inactive	inactive	inactive	inactive	inactive	inactive	–	–
COc1cc(/C=C/c2ccccc2)oc(=O)c1	inactive	inactive	inactive	inactive	inactive	7.96 µM (active)	inactive	–	–
CCCC1CCC(=O)CC1	inactive	inactive	inactive	inactive	inactive	inactive	inactive	–	–
CC1(C)CCC[C@]2(C)[C@H]3CCO[C@]3(C)CC[C@@H]12	inactive	inactive	inactive	inactive	inactive	inactive	inactive	–	–
